About 1,400 (58%) of roughly 2,400 compounds were called active. So high a share suggests a set chosen from earlier hits. The list shows a part of the results. Values without a mark were called inactive.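 Rule for the calls: active = inhibition of 30% or more at any tested dose; inconclusive = primary hits over the limit that were never retested; inactive = the rest.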
Assay: coupled detection enzyme interference, dose response, artefact control for MgcRacGAP inhibitor project, biochemical, coupled enzyme counter-screen (AID 624351);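 note: signal is the ADP detection kit reading of free GDP without any GAP enzyme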;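 for inhibition: 0% = median positive control wells and 100% = median negative control wells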
Settings: ADP Hunter coupled enzyme counter-screen, fluorescence, no MgcRacGAP; series mostly up to 80 µM; inhibition: at the top concentration

SMILES | IC50 | inhibition
O=C(Nc1ccccc1)C1=C(c2ccccc2)S(=O)(=O)CCS1(=O)=O |  | 3.93%
Cc1nc2ccccc2n2c(O)c(CC(=O)O)cc12 | 33 µM (active) | 
Nc1ccc2[nH]c(=S)sc2c1 |  | 26.9%
Cc1cc(O)ccc1N/C=C1\CCCC1=O | 21 µM (active) | 
CC(=O)N(C1=C(Cl)C(=O)c2ccccc2C1=O)c1ccc(C(=O)O)cc1 |  | 0.61%
O=c1c(-c2ccccc2)c[nH]n1-c1cccc([N+](=O)[O-])c1 | 41.6 µM (active) | 
NC1=NC(=O)S/C1=C\c1ccc(O)cc1 | 20.2 µM (active) | 
Cc1cccc(N2C(=O)/C(=C\c3ccc(C(=O)O)cc3)c3ccccc3C2=O)c1 |  | 2.03%
CCc1cc(/C(Cc2csc(C)n2)=N/O)c(O)cc1O | 33.2 µM (active) | 
COc1ccc2c(c1)-c1nc(/N=C/c3cccc(OC)c3O)sc1CC2 | 29.2 µM (active) | 
Cc1ccc(S(=O)(=O)N[C@H](C(=O)OCn2nnc3ccccc3c2=O)C(C)C)cc1 |  | 1.81%
CC(C)(C)N1C(=O)c2ccc(C(=O)Nc3ccc(O)cc3)cc2C1=O | 29.7 µM (active) | 
CN(C)CCCN1c2ccc(O)cc2Sc2ccc(Cl)cc21 | 13.1 µM (active) | 
COc1cc2c[n+](C)c3c4ccccc4ccc3c2cc1OC |  | 13%
O=C(Nc1ccc(O)cc1)c1ccc(C(=O)c2ccccc2)o1 | 26.1 µM (active) | 
CC1(C)Nc2cccc3cccc(c23)N1 | 31.9 µM (active) | 
Cc1cc(NC(=O)CN2CCN(C)CC2)no1 |  | 17.2%
CC(C)c1ccc(NC(=O)CNCC(c2ccccc2)N(C)C)cc1 (centres undefined) |  | 18.8%
CCOc1ccc(Nc2n[nH]c(=S)s2)cc1 | 42.5 µM (active) | 
COc1ccccc1OCCCCCCN1CCOCC1 |  | 11.7%
CCCCCCCCCCCCCCCC[n+]1ccccc1 |  | 4.98%
COc1cc(/C=N/n2c(-c3cc(C)[nH]n3)n[nH]c2=S)cc(OC)c1OC | 61 µM (active) | 
CN1CCCCCC1=Nc1ccccc1C#N |  | 22.3%
C/C(=N\Nc1nc2ccccc2[nH]1)c1ccc(Cl)s1 | 37.8 µM (active) | 
Nc1ccc2c(c1)Cc1cc(N)c(Cl)cc1-2 | 8.61 µM (active) | 
COc1cc(/C=C(\C#N)C(=O)Nc2ccc3c(c2)OCCO3)ccc1O | 32.5 µM (active) | 

SMILES | IC50 | inhibition
N#CC1=C(S)N(c2ccccc2)C(c2ccc(-c3ccccc3Cl)o2)NC1=O (centres undefined) |  | 5.31%
CC(=O)N1CCN(c2ccc(N)cc2)CC1 | 13.5 µM (active) | 
COc1cccc(NS(=O)(=O)c2ccc3c(c2)C2C=CCC2C(c2ccc(C(=O)O)cc2)N3)c1 (centres undefined) |  | -25%
COc1cc(C=C2NC(=O)NC2=O)ccc1O | 19.4 µM (active) | 
C/C(CCc1ccccc1)=N\NC(=O)C1C2CCCCC21 (centres undefined) |  | 0.53%
COC(=O)CC1SC(=O)NC1=Nc1ccc(O)cc1 (centres undefined) | 60.2 µM (active) | 
COc1ccc(CN2CCN(Cc3ccc(C(F)(F)F)cc3)CC2)cc1 |  | 23.6%
Oc1ccc(/C=N/Nc2nccnc2Cl)c(O)c1 | 12.8 µM (active) | 
COc1cc(/C=N/NC(=O)c2cccc(NC(=O)c3ccccc3C)c2)ccc1O | 34.4 µM (active) | 
COc1cc(OC)c(OC)cc1CN1CCN(C(=O)c2cccc3ccccc23)CC1 |  | 17.1%
O=C(O)C1CSC(c2ccco2)N1 (centres undefined) |  | -6.99%
O=c1cc(-c2ccc(O)c(O)c2)oc2cc(O)c(C3OC(CO)C(O)C(O)C3O)c(O)c12 (centres undefined) | 45.9 µM (active) | 
Clc1ccccc1-c1nc(/C=N/N2CCOCC2)c2ccccn12 | 44 µM (active) | 
Cc1nc(Cc2nnc(SCC(=O)N3CCN(c4ccc(O)cc4)CC3)o2)cs1 | 30.6 µM (active) | 
CC/C(=N\O)c1ccc(O)c(OC)c1 | 61.2 µM (active) | 
COc1ccc(/C=N/N=C2/NC(=O)C(CC(=O)O)S2)cc1OCc1ccc(Cl)cc1Cl (centres undefined) |  | 6.87%
CC1CCN(CC(=O)Nc2ccc(S(=O)(=O)NC3CC3)cc2)CC1 |  | 14.7%
COc1ccc(NC2CCCN(C(=O)CCN3Cc4ccccc4C3=O)C2)cc1 (centres undefined) | 63 µM (active) | 
C[N+](C)(C)CCC(=O)N1C/C(=C/c2ccccc2)C(=O)/C(=C\c2ccccc2)C1 |  | -3.71%
COc1cc(/C=N/Nc2cccc3cccnc23)cc(OC)c1O |  | 4.91%
COc1ccc2nc(C)cc(SCC(=O)N/N=C/c3ccc(O)c(O)c3)c2c1 | 28 µM (active) | 
Oc1ccc(Nc2ncnc3c2oc2ccccc23)cc1 | 20 µM (active) | 
COc1cc(/C=N/NC(=O)c2cc(C)oc2C)ccc1O | 49.8 µM (active) | 
CN(C)CCNc1ccc(CO)c2sc3ccc(O)cc3c(=O)c12 | 35 µM (active) | 
Cc1ccc(/C=N/Nc2ccc(Cl)c(C(=O)O)c2)s1 | 67.4 µM (active) | 
O=C(Nc1ccc(Oc2nnc(-c3ccccc3)c3ccccc23)cc1)c1ccccc1 |  | 6.04%

SMILES | IC50 | inhibition
COc1cc(/C=N/NC(=O)Cn2nnc3ccccc32)ccc1O | 20.7 µM (active) | 
COc1ccc(NC(=O)Cn2nnc(C(=O)NCc3cccs3)c2N)cc1Cl |  | 2.52%
c1ccc2c(c1)c1c(c3ccccc32)CN2CCCC2C1 (centres undefined) |  | -11.7% [at 10 µM]
Nc1ccc(-c2nc3ccc(N)cc3o2)cc1 | 44.4 µM (active) | 
Cc1cc(C)c2nc(C)cc(N/N=C/c3ccc(O)cc3)c2c1 | 32.9 µM (active) | 
Cc1cc(-c2ccccc2)nc(N/N=C/c2ccc(O)cc2)n1 | 31.6 µM (active) | 
Cc1cc(-c2ccccc2)nc(N/N=C/c2ccc(O)cc2O)n1 | 61.3 µM (active) | 
CC(C(=O)Nc1ccccc1C(F)(F)F)N1CCN(C)CC1 (centres undefined) |  | 14.4%
CCOC(=O)CSC1=NC(=O)/C(=C\c2ccc(OC(C)=O)cc2)S1 |  | 24.3%
Nc1cc2c(cc1N)-c1ccccc1C2 | 55.6 µM (active) | 
O=C(CNCc1ccco1)Nc1ccc(N2CCCCCC2)cc1 |  | 29.8%
COc1cc(/C=C/C(=O)OCC(=O)NC(=O)NC(C)C)ccc1O | 42.8 µM (active) | 
Nc1cc(Cc2ccccc2)ccc1O | 24.1 µM (active) | 
C=CCNCC(O)COc1ccc(C(C)=O)cc1OC (centres undefined) |  | 13.1%
COc1ccc(NC2CCCN(C(=O)c3ccc(C(C)=O)s3)C2)cc1 (centres undefined) | 80.4 µM (active) | 
Oc1ccc(/C=N/Nc2nn3cnnc3c3ccccc23)cc1 | 23.3 µM (active) | 
COc1cccc(OC)c1C(=O)N1CCN(Cc2ccc3c(c2)OCO3)CC1 |  | 18%
COc1cc(/C=N/n2cnnc2)ccc1OC(=O)c1cccnc1 |  | 8.47%
Cn1c(=O)c2[nH]c(=S)n(Cc3ccccc3)c2n(C)c1=O | 18.4 µM (active) | 
CC1CN(CCOCCOc2ccccc2-c2ccccc2)CC(C)O1 (centres undefined) |  | 22%
CN(C)c1ccc(C=c2c3ccccc3n3c2cc(-c2ccc(Cl)cc2)[n+]3C)cc1 |  | 23.3%
CC(C)N(CCNCC(O)COc1ccc(C(C)(C)c2ccccc2)cc1)C(C)C (centres undefined) |  | 17.9%
O=C(CN1CCN(Cc2ccccc2)CC1)Nc1ccc(F)c(F)c1 |  | 24.2%
Nc1ccc(N2CCN(c3cccc(Cl)c3)CC2)cc1 | 18.6 µM (active) | 
COc1cc(C2NC(=O)C(C#N)=C(Nc3cccc(C)c3)S2)ccc1O (centres undefined) |  | 17.9%
Nc1ccc2c(c1Br)Cc1ccccc1-2 | 59.2 µM (active) | 

SMILES | IC50 | inhibition
COc1cc(/C=N/Nc2cc(C)nc(NS(=O)(=O)c3ccccc3)n2)ccc1O | 41 µM (active) | 
Fc1ccc(CN2CCN(C(c3ccccc3)c3ccccc3)CC2)cc1 |  | 13.6%
c1cc2c(cc1CN1CCN(C3CCCCCC3)CC1)OCO2 |  | 23.1%
COc1cc(/C=C/C=C2/CC/C(=C/C=C/c3ccc(O)c(OC)c3)C2=O)ccc1O |  | -16.6%
COc1ccccc1NC(=O)NNC(=O)c1ccc2ccccc2c1O |  | 8.21%
CCCN(CCC)CCCNC(=S)Nc1ccc2nc(N3CCCC3)cc(C)c2c1 |  | 1.63%
COc1cc(/C=N/Nc2nc(C)cc(=O)[nH]2)ccc1O | 24.9 µM (active) | 
CN=c1scc(-c2ccc(F)cc2)n1/N=C/c1ccc(O)c(O)c1 | 38.6 µM (active) | 
O=C(CNC(=O)c1cccnc1)N/N=C/c1ccc(O)cc1O | 82 µM (active) | 
COc1cc(CN2CCN(C(=O)CC(C)C)CC2)cc(OC)c1O |  | 22.5%
C[C@@H]1O[C@@H](OC[C@H]2O[C@@H](Oc3cc(O)c4c(=O)cc(-c5ccc(O)c(O)c5)oc4c3)[C@H](O)[C@@H](O)[C@@H]2O)[C@H](O)[C@H](O)[C@H]1O | 46 µM (active) | 
O=C(O)c1ccc2c(c1)C(=O)/C(=C\c1ccco1)C2=O |  | -0.18%
C/C=C/C=C/C(=O)[C@@H]1[C@@H]([C@]2(C)OC(=O)C(C)=C2O)[C@H]2/C(=C(O)/C=C/C=C/C)C(=O)[C@]1(C)C(=O)C2(C)O (some centres undefined) |  | -21.4%
O=C1c2cccc(NCCNCCO)c2C(=O)c2cccc(NCCNCCO)c21 |  | 15.9%
CCC(=O)NC1=C(Cl)C(=O)C(NC(=O)CC)=C(Cl)C1=O |  | 4.18%
O=C(Nc1ccc(C2=NCCN2)cc1)c1ccc(C(=O)Nc2ccc(C3=NCCN3)cc2)c(Cl)c1 |  | 6.39%
COc1ccc(NCc2cc3cc(OC)ccc3[nH]c2=O)cc1 |  | 22.5%
CCOCCCn1c(=O)c2ccccc2n2c(=S)[nH]nc12 | 16.1 µM (active) | 
CN(C)c1ccc(N=Cc2nc(-c3ccccc3)oc2OC(=O)c2cccc(Cl)c2)cc1 |  | 12.6%
Cc1nc2ccccc2nc1N/N=C/c1ccc(O)cc1 | 30.5 µM (active) | 
COc1cc(NCCC(=O)c2cccs2)c(OC)cc1Cl | 58.1 µM (active) | 
COc1cc(/C(C)=N/NC(=O)C(O)(c2ccccc2)c2ccccc2)ccc1O | 79.7 µM (active) | 
COc1ccccc1COCC(O)CNCC1(N2CCCCC2)CCCCC1 (centres undefined) | inactive | 
CC(=O)Nc1ccc(NC(=O)C(C)OC(=O)COc2ccc(Nc3ccccc3)cc2)cc1 (centres undefined) |  | 25%
COc1cc(/C=C2\Oc3cc(O)ccc3C2=O)ccc1O | 33.9 µM (active) | 
COc1ccc(NC2CCCN(C(=O)CSc3ccccc3)C2)cc1OC (centres undefined) | 68.5 µM (active) | 

— PubChem BioAssay AID624351 (Southern Research Specialized Biocontainment Screening …, 2012)
